According to PubChem BioAssay AID1159580 (chemical genetic matrix, 2015):
About 2,000 (36%) of roughly 5,500 compounds were called active. Inconclusive results (about 18%) are left out. Cut-off read from the data, not from the text of the source: active = normalized growth mostly below about 0.91 (no sharp cut-off); inconclusive = no clear call, values can overlap the other calls; inactive = mostly above about 0.92. The list shows a part of the results.

Assay: chemical genetic growth profiling, strain panel (AID 1159580);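 note: tested at 20 µM; growth read once vehicle control cultures reached saturation at 30 °C; 1 = growth at the plate median or of vehicle wells; lower values mean less growth of the strain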
Settings: S. cerevisiae deletion strains, growth OD

Measured: normalized growth

O=c1cc(CSc2ccc(Cl)cc2)c2ccc(O)cc2o1
active: locus YDR477W, strain SNF1, hits give low values 0.674 | locus YER123W, strain YCK3, hits give low values 0.565 | locus YER133W, strain GLC7, hits give low values 0.572 | locus YGR040W, strain KSS1, hits give low values 0.631 | locus YGR052W, strain FMP48, hits give low values 0.436 | locus YHR030C, strain SLT2, hits give low values 0.452 | locus YHR079C, strain IRE1, hits give low values 0.405 | locus YHR082C, strain KSP1, hits give low values 0.472 | locus YJL095W, strain BCK1, hits give low values 0.432 | locus YKL048C, strain ELM1, hits give low values 0.656 | locus YKL067W, strain YNK1, hits give low values 0.732 | locus YKL101W, strain HSL1, hits give low values 0.682 | locus YKL203C, strain TOR2, hits give low values 0.66 | locus YLR113W, strain HOG1, hits give low values 0.265 | locus YLR403W, strain SFP1, hits give low values 0.639 | locus YML070W, strain DAK1, hits give low values 0.666 | locus YNL183C, strain NPR1, hits give low values 0.434 | locus YOR119C, strain RIO1, hits give low values 0.654 | locus YOR231W, strain MKK1, hits give low values 0.444 | locus YPL031C, strain PHO85, hits give low values 0.497 | locus YPL153C, strain RAD53, hits give low values 0.442 | locus YPL204W, strain HRR25, hits give low values 0.574 | locus YPL256C, strain CLN2, hits give low values 0.41
inactive: locus YAR019C, strain CDC15, hits give low values 0.937 | locus YBL105C, strain PKC1, hits give low values 0.963 | locus YBR135W, strain CKS1, hits give low values 0.944 | locus YBR136W, strain MEC1, hits give low values 0.949 | locus YBR160W, strain CDC28, hits give low values 0.96 | locus YDL017W, strain CDC7, hits give low values 0.964 | locus YDL028C, strain MPS1, hits give low values 0.956 | locus YDL101C, strain DUN1, hits give low values 0.974 | locus YDL108W, strain KIN28, hits give low values 0.955 | locus YDL132W, strain cdc53, hits give low values 0.944 | locus YDL214C, strain PRR2, hits give low values 0.738 | locus YDR052C, strain DBF4, hits give low values 0.962 | locus YDR054C, strain cdc34, hits give low values 0.937 | locus YDR226W, strain ADK1, hits give low values 0.959 | locus YFL009W, strain cdc4, hits give low values 0.935 | locus YFL029C, strain CAK1, hits give low values 0.943 | locus YFR003C, strain YPI1, hits give low values 0.959 | locus YFR019W, strain FAB1, hits give low values 0.826 | locus YFR028C, strain CDC14, hits give low values 0.954 | locus YGR092W, strain DBF2, hits give low values 0.63 | locus YHR205W, strain SCH9, hits give low values 0.759 | locus YIL147C, strain SLN1, hits give low values 0.95 | locus YJL128C, strain PBS2, hits give low values 0.92 | locus YJL157C, strain FAR1, hits give low values 0.737 | locus YJR016C, strain ILV3, hits give low values 0.945 | locus YJR066W, strain TOR1 (second series), hits give low values 0.738 | locus YJR066W, strain TOR1, hits give low values 0.534 | locus YKL193C, strain SDS22, hits give low values 0.947 | locus YLR133W, strain CKI1, hits give low values 0.747 | locus YMR001C, strain CDC5, hits give low values 0.944 | locus YMR205C, strain PFK2 (second series), hits give low values 0.748 | locus YMR277W, strain FCP1, hits give low values 0.928 | locus YNL006W, strain LST8, hits give low values 0.958 | locus YNL020C, strain ARK1, hits give low values 0.719 | locus YNL161W, strain CBK1, hits give low values 0.947 | locus YNL207W, strain RIO2, hits give low values 0.946 | locus YNL222W, strain SSU72, hits give low values 0.944 | locus YNL307C, strain MCK1 (second series), hits give low values 0.686 | locus YOL078W, strain AVO1, hits give low values 0.939 | locus YOL136C, strain PFK27, hits give low values 0.748 | locus YOR061W, strain CKA2, hits give low values 0.712 | locus YOR329C, strain SCD5, hits give low values 0.955 | locus YPL209C, strain IPL1, hits give low values 0.955 | locus YPR025C, strain CCL1, hits give low values 0.952 | locus YPR106W, strain ISR1, hits give low values 0.952 | locus YPR111W, strain DBF20, hits give low values 0.951 | strain NNK1, hits give low values 0.948 | strain TSCII, hits give low values 0.934
